Test results taken from PubChem BioAssay.
Unmarked numbers belong to inactive results. For some assays here: Entries with a potency or affinity are not part of this list. Activity calls are given as the source filed them. Unless noted, how the calls were made is not given here.

Key:
[1] = antimalarial activity against Dd2 strain (AID 2302;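 active means growth inhibition above 50% at the single 2 µM test dose, taken to imply half-maximal potency below 2 µM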;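 further: 0% = DMSO untreated growth and 100% = chloroquine plus artemisinin killed control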); details: P. falciparum Dd2 in RBCs, LDH growth readout, 72 h; at 2 µM; stronger effect = higher value
[2] = HepG2 cytotoxicity, primary screen, cytotoxicity control for P. falciparum antimalarial project, cell-based, ATP luminescence (AID 2303;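 active means inhibition above 50%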;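 further: 0% = DMSO wells and 100% = digitonin-killed cells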); details: HepG2 viability, 24-48 h, at 10 µM, stronger effect = higher value
[3] = biological target: L-lactate dehydrogenase (Plasmodium falciparum (isolate CDC / Honduras)) (UniProt Q27743); assay: PfLDH activity inhibition – cell lysate, 3D7 strain, counter-screen for P. falciparum growth inhibition project (AID 2304);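 further: 0% = vehicle and 100% = reference inhibitor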; details: P. falciparum 3D7 crude extract, LDH APAD/NBT absorbance; at 2 µM; stronger effect = higher value
L-lactate dehydrogenase (Plasmodium falciparum (isolate CDC / Honduras)), sequence (Q27743 whole entry, looked up): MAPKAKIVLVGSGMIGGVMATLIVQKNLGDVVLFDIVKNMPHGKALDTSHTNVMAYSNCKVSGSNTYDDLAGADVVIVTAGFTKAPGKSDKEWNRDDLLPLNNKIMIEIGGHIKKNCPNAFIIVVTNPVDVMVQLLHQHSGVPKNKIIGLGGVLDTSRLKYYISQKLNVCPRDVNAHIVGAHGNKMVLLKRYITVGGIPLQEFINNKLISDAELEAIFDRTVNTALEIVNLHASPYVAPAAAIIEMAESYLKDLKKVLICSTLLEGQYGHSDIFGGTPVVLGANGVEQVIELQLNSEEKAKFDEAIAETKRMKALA

[4] = inhibition of 3D7 malaria parasite growth – strain 3D7 (AID 2306);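 further: 0% = DMSO wells and 100% = chloroquine plus artemisinin control wells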; details: P. falciparum 3D7 erythrocytic growth, LDH absorbance, 72 h; at 2 µM; stronger effect = higher value
[5] = biological target: Calcium-dependent protein kinase 1 (Plasmodium falciparum (isolate 3D7)) (UniProt P62344); assay: PfCDPK1 kinase inhibitors, biochemical, TCAMS library (AID 1159585; cut-off not given, nearly all actives have IC50 up to about 0.98 µM;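 further: inhibitors leave more ATP so luminescence rises with inhibition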); details: recombinant PfCDPK1, Kinase-Glo ATP depletion luminescence
Calcium-dependent protein kinase 1 (Plasmodium falciparum (isolate 3D7)), sequence (P62344 whole entry, looked up): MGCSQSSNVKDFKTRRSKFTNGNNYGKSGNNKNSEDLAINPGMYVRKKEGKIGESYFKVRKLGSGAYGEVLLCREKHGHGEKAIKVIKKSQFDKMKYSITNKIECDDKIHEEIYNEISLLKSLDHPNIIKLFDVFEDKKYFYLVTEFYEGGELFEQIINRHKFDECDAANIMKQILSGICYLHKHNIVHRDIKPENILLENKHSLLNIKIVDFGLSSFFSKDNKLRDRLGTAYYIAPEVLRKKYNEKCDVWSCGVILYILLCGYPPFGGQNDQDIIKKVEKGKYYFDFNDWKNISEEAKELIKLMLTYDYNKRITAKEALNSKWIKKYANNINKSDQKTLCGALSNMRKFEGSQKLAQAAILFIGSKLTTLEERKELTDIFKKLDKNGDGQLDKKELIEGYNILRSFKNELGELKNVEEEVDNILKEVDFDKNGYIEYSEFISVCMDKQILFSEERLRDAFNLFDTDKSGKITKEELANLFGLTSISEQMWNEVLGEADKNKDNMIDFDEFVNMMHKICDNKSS

[6] = biological target: Plasmodium falciparum protein kinase 6 (PK6, PF3D7_1337100) (UniProt Q8IDW1); assay: PfPK6 kinase inhibitors, biochemical, TCAMS library (AID 1159586); details: recombinant PfPK6, Kinase-Glo ATP depletion luminescence
Plasmodium falciparum protein kinase 6 (PK6, PF3D7_1337100), sequence (Q8IDW1 1-305): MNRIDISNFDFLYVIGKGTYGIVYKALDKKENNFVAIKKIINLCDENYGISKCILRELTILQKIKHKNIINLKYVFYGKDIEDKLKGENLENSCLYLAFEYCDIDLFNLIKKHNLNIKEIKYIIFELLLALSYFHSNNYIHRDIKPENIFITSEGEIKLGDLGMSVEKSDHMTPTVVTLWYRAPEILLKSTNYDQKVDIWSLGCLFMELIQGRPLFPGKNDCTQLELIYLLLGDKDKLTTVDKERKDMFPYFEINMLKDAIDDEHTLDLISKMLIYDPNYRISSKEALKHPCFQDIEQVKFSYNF

[7] = biological target: Protein kinase 7 (PK7), Plasmodium falciparum 3D7 (PF3D7_0213400) (UniProt Q7YTF7); assay: inhibition of Plasmodium PK7 catalytic activity – biochemical, TCAMS antimalarial set, Kinase-Glo luminescence (AID 1159587); details: recombinant PfPK7, Kinase-Glo ATP depletion luminescence
Protein kinase 7 (PK7), Plasmodium falciparum 3D7 (PF3D7_0213400), sequence (Q7YTF7 1-343): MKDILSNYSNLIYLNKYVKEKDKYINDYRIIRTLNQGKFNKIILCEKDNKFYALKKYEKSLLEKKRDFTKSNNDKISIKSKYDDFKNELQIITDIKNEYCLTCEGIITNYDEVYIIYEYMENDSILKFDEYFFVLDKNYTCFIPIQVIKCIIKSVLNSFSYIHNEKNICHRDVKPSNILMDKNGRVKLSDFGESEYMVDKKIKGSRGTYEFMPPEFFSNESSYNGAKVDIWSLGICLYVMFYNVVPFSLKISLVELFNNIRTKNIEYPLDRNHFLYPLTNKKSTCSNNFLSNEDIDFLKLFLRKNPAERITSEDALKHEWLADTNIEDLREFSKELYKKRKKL

[8] = biological target: Calcium-dependent protein kinase 4 (Plasmodium falciparum (isolate 3D7)) (UniProt Q8IBS5); assay: PfCDPK4 kinase inhibitors, biochemical, TCAMS library (AID 1159588; cut-off not given, nearly all actives have IC50 up to about 0.91 µM); details: recombinant PfCDPK4, Kinase-Glo ATP depletion luminescence
Calcium-dependent protein kinase 4 (Plasmodium falciparum (isolate 3D7)), sequence (Q8IBS5 whole entry, looked up): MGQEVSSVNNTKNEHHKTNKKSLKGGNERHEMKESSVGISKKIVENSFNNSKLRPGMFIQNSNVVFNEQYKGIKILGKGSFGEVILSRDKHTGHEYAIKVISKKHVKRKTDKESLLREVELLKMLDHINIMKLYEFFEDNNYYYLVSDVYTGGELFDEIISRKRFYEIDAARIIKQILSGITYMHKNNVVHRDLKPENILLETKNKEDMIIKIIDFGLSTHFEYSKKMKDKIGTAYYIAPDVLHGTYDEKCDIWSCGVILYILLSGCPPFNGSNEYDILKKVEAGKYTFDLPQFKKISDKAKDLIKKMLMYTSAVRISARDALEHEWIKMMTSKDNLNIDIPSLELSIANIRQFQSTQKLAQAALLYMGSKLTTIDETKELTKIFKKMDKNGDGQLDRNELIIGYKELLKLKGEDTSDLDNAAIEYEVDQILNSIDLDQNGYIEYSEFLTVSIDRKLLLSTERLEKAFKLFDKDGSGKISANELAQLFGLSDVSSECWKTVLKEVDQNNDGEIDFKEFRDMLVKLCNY

Structure (SMILES)	growth inhibition [1]	inhibition [2]	inhibition [3] [%]	growth inhibition [4]	outcome [5]	outcome [6]	outcome [7]	outcome [8]
CCCCCCNC(=O)C1Cc2c([nH]c3cc(Cl)ccc23)C2(CCN(CCC)CC2)N1 (stereo not given)	18%	8%	0	92% (active)	inactive	inactive	inactive	inactive
O=C(Nc1cccc(CN2CCCN(Cc3cccc(O)c3)CC2)c1)c1ccc(-c2ccccc2)cc1	66% (active)	28%	3	101% (active)	inactive	inactive	inactive	inactive
COc1ccc(CNc2ncc(-c3ccsc3)c(-c3nccs3)n2)cc1OC	69% (active)	10%	-1	86% (active)	inactive	inactive	inactive	inactive
COc1cc(C=NNc2cc(C)nc3c(OC)cccc23)cc(OC)c1OC	49%	2%	0	94% (active)	inactive	inactive	inactive	inactive
Cc1ccc(NC(=O)N2CCCN(CCCCCNC(=O)/C=C/c3ccc(Cl)c(Cl)c3)CC2)cc1C	4%	62% (active)	1	101% (active)	inactive	inactive	inactive	inactive
NC(N)=NC(=O)Nc1cc(Cl)c(F)c(Cl)c1	64% (active)	22%	-4	100% (active)	inactive	inactive	inactive	inactive
O=c1cc(NCCCNC2CCCc3c2ccc2ccccc32)[nH]c2ccccc12 (stereo not given)	30%	-1%	-2	94% (active)	inactive	inactive	inactive	inactive
Cc1nn(CC(C)C)c2sc(C(=O)N3CCN(S(=O)(=O)c4ccc(C#N)cc4)CC3)cc12	99% (active)	14%	-2	99% (active)	inactive	inactive	inactive	inactive
CN(C)S(=O)(=O)c1ccc(C(=O)N(c2nc(-c3ccccc3)cs2)C2CCCCC2)cc1	46%	7%	-3	98% (active)	inactive	inactive	inactive	inactive
N#Cc1ccc(-c2ccc(C(=O)NCCCCN3CCC(c4ccc5c(c4OCC(N)=O)CCCC5)CC3)cc2)cc1	23%	21%	-3	87% (active)	inactive	inactive	inactive	inactive
NCC1CCCN1Cc1ccc(-c2cccc(-c3nc4ccc(C(F)(F)F)cc4[nH]3)c2)cc1 (stereo not given)	97% (active)	24%	1	99% (active)	inactive	inactive	inactive	inactive
CC(ON1C(N)=NC(N)=NC1(C)C)c1ccccc1 (stereo not given)	58% (active)	65% (active)	0	96% (active)	inactive	inactive	inactive	inactive
CCCNc1ccc2nccc(CCN3CCC(NCc4ccc5c(c4)NC(=O)CS5)CC3)c2n1	17%	-2%	-5	94% (active)	inactive	inactive	inactive	inactive
Oc1cc2c(cc1CN1CCN(Cc3cccs3)CC1)CCC2	91% (active)	10%	-7	99% (active)	inactive	inactive	inactive	inactive
COc1ccc(-c2nccc(NC(N)=NCc3ccccc3)n2)cc1	21%	27%	1	83% (active)	inactive	inactive	inactive	inactive
N#Cc1ccc2c(c1)CCN(CCC1CCC(NC(=O)Nc3ccnc4ccccc34)CC1)C2 (stereo not given)	77% (active)	38%	2	104% (active)	inactive	inactive	inactive	inactive
CCN(CC)CCCNc1ncc2c(-c3ccc(NC(=O)Nc4cc(C(F)(F)F)ccc4F)c(F)c3)nn(C)c2n1	68% (active)	100% (active)	3	94% (active)	inactive	inactive	inactive	inactive
CCOc1cc(C(=O)Nc2ccc3nc(N4CCN(C)CC4)cc(C)c3c2)cc(OCC)c1OCC	50% (active)	14%	-1	97% (active)	inactive	inactive	inactive	inactive
COc1ccc(CCN(C)CCCOc2ccc(NC(=O)c3cccc4c(=O)c5ccccc5[nH]c34)cc2)cc1OC	45%	80% (active)	1	94% (active)	inactive	inactive	inactive	inactive
CC(C)CNCc1ccc(-c2ccc(CN(CCCN3CCN(C)CC3)C(=O)/C=C/c3ccccc3)cc2)cc1	93% (active)	57% (active)	3	99% (active)	inactive	inactive	inactive	inactive

Structure (SMILES)	growth inhibition [1]	inhibition [2]	inhibition [3] [%]	growth inhibition [4]	outcome [5]	outcome [6]	outcome [7]	outcome [8]
O=C(Nc1ccc(-c2nc3ccccc3[nH]2)cc1)C1CCN(Cc2ccc(F)cc2)CC1	91% (active)	13%	1	102% (active)	inactive	inactive	inactive	inactive
O=C(Nc1cc(C(F)(F)F)cc(C(F)(F)F)c1)c1cccc([N+](=O)[O-])c1	15%	23%	-2	93% (active)	inactive	inactive	inactive	inactive
Cc1ccc(NC(=O)Nc2ccccc2)cc1-c1ccc(C(=O)Nc2ccncc2)cc1	52% (active)	67% (active)	0	99% (active)	inactive	inactive	inactive	inactive
Cc1ccccc1C1CCN(C2CCC(NC(=O)/C=C/c3cc(F)ccc3F)CC2)CC1 (stereo not given)	36%	47%	-2	85% (active)	inactive	inactive	inactive	inactive
N#Cc1ccc(NC(=O)NC2CCN(CCCCCNC(=O)/C=C/c3ccc(Cl)c(Cl)c3)CC2)cc1	4%	15%	0	98% (active)	inactive	inactive	inactive	inactive
Cc1cc(N(C)C2CCN(CC3CCCCC3)C2)nc(Nc2ccc(Br)cc2)n1 (stereo not given)	38%	14%	-1	98% (active)	inactive	inactive	inactive	inactive
CNC(=O)c1ccccc1Nc1nc(Nc2cccnc2)ncc1C	90% (active)	17%	1	93% (active)	inactive	inactive	inactive	inactive
Cc1ccc(Cn2nc(Cl)c(N3CCCNCC3)cc2=O)cc1NC(=O)Nc1ccc(-c2ccccc2)cc1	55% (active)	90% (active)	-1	101% (active)	inactive	inactive	inactive	inactive
N#Cc1ccc2c(c1)CCN(CCC1CCC(NC(=O)/C=C/c3cc(Br)cs3)CC1)CC2 (stereo not given)	1%	3%	5	93% (active)	inactive	inactive	inactive	inactive
C[C@@H](Oc1cc(-n2cnc3ccc(NC(=O)NC(C)(C)C)cc32)sc1C(N)=O)c1ccccc1Cl	97% (active)	28%	1	95% (active)	inactive	inactive	inactive	inactive
Cc1noc(C)c1-c1ccc(C(=C2CCCCCC2)c2ccc(O)cc2)cc1	96% (active)	-7%	7	100% (active)	inactive	inactive	inactive	inactive
COc1ccc(C(F)(F)F)cc1N1CCN(CCCCNC(=O)c2ccc(NC(=O)c3ccc(Cl)cc3)cc2)CC1	1%	12%	8	94% (active)	inactive	inactive	inactive	inactive
COc1cc(Nc2nccc(N3CCC(NC(=O)Nc4cccc(C(C)=O)c4)C3)n2)cc(OC)c1OC (stereo not given)	34%	8%	-3	91% (active)	inactive	inactive	inactive	inactive
CC[C@H](C)CNC(=O)c1cncc(-c2cccc(CNCCCc3ccccc3)c2)c1	0%	9%	1	95% (active)	inactive	inactive	inactive	inactive
Cc1nnsc1C(=O)Nc1cccc(-c2ccc(-c3nc4ccccc4[nH]3)s2)c1	13%	55% (active)	-3	89% (active)	inactive	inactive	inactive	inactive
O=C(Nc1cccc(C(F)(F)F)c1)NC1CCN(c2ccnc3ccccc23)CC1	43%	23%	-1	101% (active)	inactive	inactive	inactive	inactive
CCc1cccc(NC(=O)/C=C/c2ccc3c(c2)CN(C)CC3)c1	91% (active)	8%	-1	94% (active)	inactive	inactive	inactive	inactive
CS(=O)(=O)N1CC2(CCN(CCC(NC(=O)Nc3ccccc3)c3ccc(Cl)c(Cl)c3)CC2)c2ccccc21 (stereo not given)	72% (active)	23%	5	99% (active)	inactive	inactive	inactive	inactive
CC(C)C[C@H](NC(=O)c1ccc(OCCN2CCOCC2)cc1)C(=O)N[C@H](/C=N/N(C)C(=O)c1ccccc1)CCc1ccccc1	72% (active)	8%	1	91% (active)	inactive	inactive	inactive	inactive
COc1ccc(-c2ccc3c(-c4ccc(F)cc4)cnc(N)c3c2)cn1	86% (active)	4%	-5	99% (active)	inactive	inactive	inactive	inactive
